# PubChem BioAssay (NCI)
# The panel holds about 83,000 compounds, 20% with a hit somewhere; the sample as a whole holds those more often.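 Interpretation: 100, growth as untreated; towards 0, rising growth inhibition; 0, no net growth; 0 to -100, cell death. Compounds scoring below 10 were considered active.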 Unmarked numbers belong to inactive results. The source made the active and inactive calls.
# Legend:
# Experiment in all cases: NCI-60 one-dose screen, 48 h (100 = growth as untreated, 0 = no growth, -100 = all killed)
# Settings in all cases: 10 µM unless noted
# [1] = test system: NCI-H23 lung
# [2] = test system: NCI-H226 lung
# [3] = test system: NCI-H322M lung
# [4] = test system: HOP-62 NSCLC
# [5] = test system: NCI-H460 lung
# [6] = test system: HOP-92 NSCLC
# [7] = test system: NCI-H522 lung
# [8] = test system: A549/ATCC NSCLC
# [9] = test system: 786-0 renal
# [10] = test system: COLO 205 colon
# [11] = test system: DU-145 prostate
# [12] = test system: K-562 leukemia
# [13] = test system: MALME-3M melanoma
# [14] = test system: MDA-MB-231 breast
# [15] = test system: RXF 393 renal
# [16] = test system: SF-268 CNS
# [17] = test system: SF-295 CNS
# [18] = test system: SF-539 CNS
# [19] = test system: UACC-257 melanoma
# [20] = test system: M14 melanoma
SMILES,growth [1],growth [2],growth [3],growth [4] [%],growth [5],growth [6],growth [7],growth [8],growth [9] [%],growth [10],growth [11] [%],growth [12],growth [13],growth [14],growth [15],growth [16] [%],growth [17] [%],growth [18] [%],growth [19],growth [20] [%]
CC(C)n1cnc2c(Nc3cccc(Cl)c3)nc(N[C@H]3CCCC[C@@H]3N)nc21,61.7%,68.6%,66.4%,42.8,45.7%,26.8%,38.7%,55.7%,45.7,26.4%,49.7,35.5%,45.5%,32.6%,53.2%,46.5,76.3,71.3,64.1%,40.9
Cc1c(C(=O)NCCCc2ccccc2)sc2ncc(-c3ccc(Br)cc3)n12,91.7%,102%,100%,99.3,107%,113%,98.5%,108%,100,113%,104,101%,101%,99.4%,109%,98.9,112,103,109%,100
COc1cc(/C=C2\C(=O)Nc3ccc(Br)cc32)cc(OC)c1OC,63.5%,77.1%,76.1%,85.2,73.3%,48.2%,47%,-4.21% (active),84.9,70.8%,91.8,32.6%,88.6%,65.5%,-13.6% (active),84,68.6,85.6,17.2%,79.2
Cc1ccc2sc3c(NCCN)nc4ccccc4c3c(=O)c2c1,81.1%,93.2%,81.5%,80.6,-17.1% (active),50.7%,85%,73.3%,87.7,-21.7% (active),64.1,0.362% (active),102%,41.7%,89.8%,74.5,105,70.8,108%,86.7
CCCCn1c(=O)c(-c2cc(-c3ccc(Cl)cc3)nc(-c3ccc(Cl)cc3)c2)cc2cc(Cl)ccc21,105%,104%,96%,104,108%,94.2%,99.3%,101%,106,109%,112,102%,104%,84.6%,118%,98.4,103,103,96.1%,101
CCCCCCCCCCCCCCCCCCOc1ccc(CC(=O)OCC[N+]2(C)CCCCC2)cc1,86.7%,101%,96.4%,101,101%,97.8%,89.2%,88.9%,92.8,103%,107,83.9%,98.8%,100%,102%,100,110,99.4,96%,99.8
N#Cc1cccc(NC(=O)c2cc(-c3ccc(F)cc3F)ccc2O)c1,1.56% (active),3.58% (active),1.78% (active),23,6.49% (active),-24.2% (active),-3.38% (active),27.3%,31.1,107%,18.4,13.3%,-25.1% (active),-2.77% (active),3.07% (active),14.5,80.5,16.3,-10% (active),23.6
C(=N/Nc1ncnc2nc[nH]c12)/c1ccccn1,47.6%,39.9%,22.4%,23.6,55.8%,19.4%,35.7%,35.2%,21.4,26.1%,32.1,24.8%,46.4%,53.7%,66.8%,26.6,20.1,20.6,51.5%,14.2
